# Test results: PubChem BioAssay (NCATS)
# Unmarked numbers belong to inactive results. The source made the active and inactive calls. How the calls were made is not given here.
# Assay: qHTS assay for small molecule activators of the human pregnane X receptor (PXR) signaling pathway (AID 720659); further: 0% is about no effect
# Conditions: DPX-2 HepG2 CYP3A4-luciferase, 24 h; series mostly up to 92.3 µM; activation: at the top concentration
Compound,activation [%],outcome
CC(C)=C1CCC(C)CC1=O (centres undefined),-14.7,
O=CNc1ccccc1,-7.6,
CNc1ccc([N+](=O)[O-])cc1,-4.74,
Nc1nc(CC(=O)O)cs1,-5.06,
O=Cc1ccc(CO)o1,-12.3,
O=[N+]([O-])c1ccc(NCCO)c(OCCO)c1,-7.89,
O=C(O)c1c(Cl)cccc1Cl,-15,
CCCCCNCCCCC,,inactive
Nc1ccccc1[N+](=O)[O-],-6.65,
C=C(C)C(=O)OCCCCCC,-11.8,
NC(=O)c1ccccc1[N+](=O)[O-],-6.8,
Nc1cc(Cl)c([N+](=O)[O-])cc1O,-9.58,
Fc1ccccc1,-3.9,
CC(C)(C)OCC1CO1 (centres undefined),-9.04,
CCCOCC(C)OCC(C)O (centres undefined),-0.693,
O=Nc1ccc(NO)cc1,-10.1,
CCOC(=O)C(C)C(C)=O (centres undefined),-1.7,
ClCCl,-15.4,
O=C(Cl)c1cccc([N+](=O)[O-])c1,-4.65,
Cc1ccccc1C=O,18.4,

Compound,activation [%],outcome
CCCCC=O,-7.6,
Cc1ccccc1Br,-9.56,
Cc1ccccc1C(=O)O,-4.34,
c1ccc2[nH]cnc2c1,-10.1,
C=Cc1ccccn1,-1.84,
COC(=O)CC#N,-8.63,
CCCCC(CC)C(=O)O (centres undefined),-5.82,
CC(CCl)OC(C)CCl (centres undefined),8.26,
O=C(Cl)c1ccccc1[N+](=O)[O-],-13.3,
CC(C)Nc1ccccc1,-3.65,
Cc1ccc(C)c([N+](=O)[O-])c1,-9,
O=C1NC(=O)c2cc([N+](=O)[O-])ccc21,-12.1,
Cc1c(N)cccc1[N+](=O)[O-],-6.14,
O=C1CCC(=O)O1,-11.5,
COc1cccc2sc(N)nc12,23.5,
C1CCC2OC2C1 (centres undefined),-4.73,
Cc1ccc(C(=O)O)cc1,-12,
CC(=O)c1ccccc1[N+](=O)[O-],-7.66,
C=CCCCCCC,-8.44,
